# In the supplement of paper PMC6555819:
# How the values were obtained:
# Experiment in all cases: PBM binding z-score (relative to random genomic background probes); higher = stronger binding; sequences stand for … in GC…GCGATTGACAGCGTAGAATGAAGG
# [1] = system: RARb homodimer (NR concentration 270 nM)
# How it was run: (§1)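 Binding z-scores were set against random background probes. The data came from custom Agilent 4×180K protein-binding microarrays carrying double-stranded probes with 34-nt variable regions, incubated 1 h with ligand-free nuclear receptor dimers. Partner-specific antibodies detected binding, and scanned fluorescence was regression-normalized.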
# [2] = system: RARg:RXRa (NR concentration 270 nM, RXRa partner concentration 90 nM)
# How it was run: as §1
# [3] = system: RARg homodimer (NR concentration 270 nM)
# How it was run: as §1
# [4] = system: RXRa DBDmut IVT, anti-RXR (DBD mutation: RXRa K156A/R161A, NR concentration 90 nM)
# How it was run: as §1
# [5] = system: RXRa homodimer (NR concentration 180 nM)
# How it was run: as §1
# [6] = system: THRa:RXRa (NR concentration 90 nM, RXRa partner concentration 90 nM)
# How it was run: as §1
# [7] = system: THRa homodimer (NR concentration 90 nM)
# How it was run: as §1
# [8] = system: VDR homodimer (NR concentration 270 nM)
# How it was run: as §1
# [9] = system: VDR:RXRa (NR concentration 270 nM, RXRa partner concentration 90 nM)
# How it was run: as §1
Sequence,PBM binding z-score [1],PBM binding z-score [2],PBM binding z-score [3],PBM binding z-score [4],PBM binding z-score [5],PBM binding z-score [6],PBM binding z-score [7],PBM binding z-score [8],PBM binding z-score [9]
CGAACTAGGTCACTAGGACAGTGAAGAGGTTGGA,3.02,3.58,4.16,1.22,2.07,2.71,0.967,0.00359,–
CTAGGTAGGTTAAGGGGGTCATTCAGTTTGAAAG,3.87,4.95,3.79,1.97,5.77,3.78,2.19,5.84,–
ATATGTAGGTTAGGGTCATTCAGAAAGTAGGGAA,3.49,4.11,3.21,2.68,5.53,3.97,3.55,4.01,–
CGAACTAGGTCAAAGGACAGCGAAAGGCGACGTA,3.05,4.13,4.72,1.85,3.19,2.46,0.406,0.311,–
CAAACTAGGCCAAGGTCAAAGTCGGTTTGTGCCA,3.85,4.2,4.17,2.06,3.91,3.77,2.36,3.23,–
CTATGTAGGTTAACGGGGTCATTCAGTTTGAAAG,4.24,5.11,3.74,3.05,6.78,4.44,2.55,7.5,–
CGTCCAAGGTCAGAGAGGTCATTGAATGCCGAGT,5.86,6.66,6.96,3.6,6.75,–,3.35,7.43,–
CAAACTAGGTCAAAGGTCAAAGCCGAGCCAACCA,5.47,8.97,7.51,2.57,10.7,–,1.74,2.99,–
ACTAGGTGGTCAGCTGAGGTCACACACAATTCGG,4.47,4.04,4.46,0.949,4.06,–,5.08,2.8,–
ATATGTAGGTTAGAGTCATTCAGAAAGTAGGGAA,0.746,0.752,0.891,0.428,0.703,–,0.254,0.387,–
CAACCTAGGTCACGAAAGGTCAAAGTCGAATGAC,6.02,7.91,8.53,2.31,8.43,–,2.77,3.44,–
TAGCCTAGGTTATGCGGGCCAGTATAGTGTCGGC,0.219,-0.108,0.272,-0.93,0.14,–,-0.669,-0.934,–
CCTGGCAGGCCAGGGTCACTCAAGCATTTCGCTT,2.66,3.49,2.46,-0.63,–,2.96,0.655,1.3,2.52
GCTGCTAGGTTAACTGATGGTCAGCTAAAGCTCG,0.815,1.6,0.672,0.235,–,0.689,-0.683,-0.649,-0.182
CCTACTGGGCCATCAGGTGATTGATATCAACGTT,-0.117,0.0131,0.41,-0.814,-0.272,–,0.389,-0.474,–
CGTCCAAGGTCAGTGAGGTCAGTGAATGCCGAGT,5.33,5.76,6.56,3.28,4.61,–,4.36,5.33,–
CGTCCAAGGTCAAAGGTCAGGGAAGAGATGACGG,5.58,9.1,8.2,3.54,10.4,–,2.92,3.13,–
ACTAGTGGGTCAGCTGAGGTCACACACAATTCGG,5.07,5.77,6.44,1.74,5.48,–,4.71,4.55,–
CGAACTAGGTAAAGGACAGTGAATCTCCGCACGC,0.899,0.243,0.583,0.0169,0.286,–,-0.0591,-0.21,–
CGAACGAGGTCAGAACAGGACAGTGAAGGATGAT,3.19,4.63,4.76,3,4.37,–,1.37,2.1,3.67

Sequence,PBM binding z-score [1],PBM binding z-score [2],PBM binding z-score [3],PBM binding z-score [4],PBM binding z-score [5],PBM binding z-score [6],PBM binding z-score [7],PBM binding z-score [8],PBM binding z-score [9]
GCTTACGGGTCAAAGGTTAAAGCATGAATAGAAT,3.36,7.28,5.18,2.07,–,4,-0.111,1.4,5.38
CCTACTGGGCCACGTAAGGTCATTGATTCAGTGA,3.87,3.33,3.01,0.502,3.33,–,4.46,2.84,–
TTACCAAGGTCAGCTGAGGTCGTTGATCCAACTC,4.61,5.52,6.14,2.79,4.69,–,3.51,4.14,–
ACTAGTAGGTCAGCTGAGGTCACACACAATTCGG,5.47,6.45,7.1,2.43,6.29,–,5.63,5.23,–
CCTAGCAGGCGAGGGTCACTCAAGCATTTCGCTT,2.36,2.77,1.69,0.212,–,1.79,-0.42,0.128,1.59
CCTAGCAGGCCAATCGGGGTCACTCAAGGCTTGA,3.66,4.43,3.43,1.12,6.01,–,2.35,4,–
CCGAGTAGGTTACGTGGGGGCATTCAGTGCGAAT,2.1,2.87,2.05,1.44,2.12,–,1.09,2.85,–
TCTAGTAGGTCACGGAGGTCACACACGACGGGTA,4.79,7.29,7.88,2.43,7.26,–,3.15,4.8,–
CAAACTAGGTCAAAGGTCAAAGTAGAGCCAACCA,5.2,8.91,7.32,2.8,10.3,–,1.79,2.99,–
CCGAGTAGGTTACGAGGAGGCATTCAGTGCGAAT,-0.00242,0.333,0.522,0.082,0.427,–,-0.82,-0.434,–
TAGCCTAGGTCATTCAGGCGCCAGTATAGAAAGC,2.25,3.97,4.09,1.78,–,2.7,0.451,1.3,2.53
CGTCCAAGGTCAATGCTAGGTCACTGAAAGCATT,5.18,7.94,6.93,3.59,5.56,–,3.87,3.43,–
TCGAGTAGGTTACGGCGGCATTCAGGGATGAAGA,0.0882,0.396,0.134,-0.00856,0.642,–,-0.386,-0.475,–
GATAGTTGGTCAGTAAAAGGTCACACACCGGTCG,5.36,5.32,4.96,0.579,–,3.59,1.91,2.12,3.94
TTACCAAGGTGACCTGAGGTCGTTGATCCAACTC,3.13,3.18,2.35,0.664,3.64,–,3.94,3.65,–
CGTCAAAGTTCACCTAAGGTAACGTAAAGCACGC,4.45,5.95,6.36,4.67,5.09,–,3.11,4.19,–
GCATATAGGTAATTCAAGGTGAAAGTCCGATTGT,0.847,0.546,0.26,0.583,0.756,–,1.67,0.292,–
TGAATGACGTTAAAGATCAGGGAACGTGGCGTCG,-0.807,0.00646,0.113,-0.922,–,-0.478,-0.747,-0.61,-0.237
CTCGAAAGGTCAGTTGAGGTGAGTATACGGATAA,4.91,6.7,7.89,2.56,5.93,–,1.63,1.63,–
CGTCCAAGGTCATAGGAGGTCATTGAAGACAGAT,5.6,7.14,7.75,4.08,–,5.39,3.7,6.14,7.27

Sequence,PBM binding z-score [1],PBM binding z-score [2],PBM binding z-score [3],PBM binding z-score [4],PBM binding z-score [5],PBM binding z-score [6],PBM binding z-score [7],PBM binding z-score [8],PBM binding z-score [9]
ATATGTAGGTTACGTCCGGGTCATTCAGGCTATG,3.02,4.03,2.34,1.06,–,4.01,2.88,2.91,4.14
CCTTACGGGTCACTCAAGGTTATAGCATCGGAGT,3.55,4.9,4.38,2.01,5.23,–,1.01,1.75,–
ATCTAAAGGTCGAAGGTGAGTATACCCACCCGAA,2.54,4.32,3.66,1.74,–,2.21,0.159,0.755,2.95
GATACAGGGTGAGCTAGAGGCCAGAGTATGGAAA,0.626,2.08,0.586,-0.965,0.342,–,-0.562,-0.731,–
ATCGAAAGGTCGAAGGTCAGTATACCCACCCGAA,4.11,6.01,5.42,1.78,–,3.31,0.706,1.51,4.35
AGTCAAAGTTCATCTAGGTAACGAAAGATATGCT,3.88,5.82,6.19,4.79,–,3.24,0.383,5.04,–
AGTCAAAATTCACTAGGTAACGTAAGATTCAGCT,0.0175,0.434,0.425,0.24,–,0.806,0.608,0.272,0.0665
CCTTACGGGTCACTCCATGTTATAGCATCGGAGT,2.87,4.1,3.99,1.59,–,2.84,-0.286,1.46,–
GATACAGGGTCAATGCCAGAGTACGCGTATTGAT,3.11,4.62,4.35,2.89,–,2.87,0.742,2.31,3.93
CCAGACAGGTGAAAGGTCACTCAGTCTGGTACGC,4.99,6.66,5.89,1.18,–,3.75,1.02,2.37,–
CAAACTAGGTCACAGAGGGCAAAGTCCGTGCGTA,4.14,5.05,5.61,2.45,–,3.87,1.55,4.18,–
TGAATGAAGTTAAAGATCAGGGAACGTGGCGTCG,-1,-0.156,0.00438,-0.803,–,-0.586,-1.06,-0.533,–
TAGCCTAGGTCATAGGGCCAGTATAGTACGCATC,2.98,3.86,3.89,0.967,–,2.75,0.823,0.453,–
CCTAGTTGGTCAAGCTCACACACGCTATAGGTAC,0.906,0.632,1.12,0.623,–,0.136,0.545,0.614,–
CAAACTAGGTCACAGAGGTTAAAGTCCGTGCGTA,4.34,5.36,5.64,2.38,–,4.12,2.1,3.13,–
TCTAGTTGGTCATGGAGGTCACACACGACGGGTA,4.43,4.86,5.01,1.01,–,3.61,2.8,3.38,5.98
TAGCATAGGTCATGCGGGCCAGTATAGTGTCGGC,3.46,4.99,4.91,0.439,–,2.55,-0.558,0.259,–
CCGACTGGGTCAAAGGTTACCATACTCAGTACGA,3.42,5.88,4.13,1.23,–,3.62,0.418,0.82,4.41
TGAATGAGGTTAAAGGTCAGGGAACGTGGCGTCG,4.57,7.13,5.51,1.87,–,4.33,1.94,2.81,–
ACTAGTTGGTCACCTGAGGTCACACACAATTCGG,4.6,4.66,4.96,1.53,–,5.34,5.66,5.13,–
